Measured values: PubChem BioAssay
Active and inactive are the calls of the source.

Assays:
Albumin (Bos taurus) = Albumin (Bos taurus) (UniProt P02769); assay: compounds binding labelled BSA control protein – biochemical, small-molecule microarray, Alexa647 label, 635/667 nm fluorescence, artefact control for SMM control protein annotation, profiling panel (AID 1118); conditions: BSA-A647 binding, fluorescence 635 nm, higher = more signal;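 note: score merges 667 nm emission intensity and signal-to-noise per printed compound spot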
[1] = probe aXIP binding to arrayed compounds – biochemical, NeuroSMM set, 635/667 nm fluorescence, primary screen (AID 1119); conditions: small-molecule microarray, higher = more signal, called active from +8 up or from −8 down;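 note: probe is the protein aXip251-270 applied at 1 µg/mL to compound-printed slides; binding of probe to printed compounds measured as 667 nm fluorescence plus signal to noise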
[2] = probe aNOTCH3 binding on compound microarray – biochemical, small-molecule microarray, 635/667 nm fluorescence, primary screen (AID 1120); conditions: higher = more signal;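 note: probe is a biotin-tagged antibody raised against NOTCH3 rather than NOTCH3 protein; score merges spot fluorescence near 667 nm with spot signal to noise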
[3] = probe aNOTCH2 binding on compound microarray – biochemical, small-molecule microarray, 635/667 nm fluorescence, primary screen (AID 1121); conditions: higher = more signal;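 note: score merges feature fluorescence read at 667 nm with its signal to noise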
[4] = target: Carbonic anhydrase 2 (Homo sapiens) (UniProt P00918); assay: compounds binding carbonic anhydrase 2 – biochemical, small-molecule microarray, Alexa647-labelled CAII, profiling panel (AID 1122); conditions: CAII-A647 binding fluorescence, higher = more signal
[5] = COS7 lysate on small-molecule microarray, probe aHis, 635 nm (AID 1123); conditions: COS7 cell lysate, fluorescence, higher = more signal;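 note: z-score combines 667nm fluorescence intensity with signal-to-noise per printed compound spot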
[6] = probe aLAP1 signal on lysate-treated microarray – cell lysate, small-molecule microarray, COS7 lysate, primary screen (AID 1124); conditions: probe aLAP1, fluorescence, higher = more signal;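 note: lysate comes from COS7 cells expressing LAP1 and is applied at 0.3 µg/mL; score merges spot fluorescence near 667 nm with signal-to-noise over triplicate slides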
Sam68 (KHDRBS1) = assay: compounds binding KHDRBS1 protein – biochemical, small-molecule microarray, 635 nm fluorescence, primary screen (AID 1125); conditions: higher = more signal;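 note: score merges 667 nm channel intensity with signal to noise over triplicate slides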
[7] = tested on: Chordin-like protein 2 (CHRDL2); assay: compounds binding chordin-like 2 – biochemical, small-molecule microarray, 635 nm fluorescence, primary screen (AID 1126); conditions: fluorescence 635 nm, higher = more signal;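 note: printed compound slides probed with Chrdl2 protein at 4 µg/mL for 1 h at 4 C; score merges 667 nm emission intensity with signal to noise over three replicate slides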
[8] = target: Concanavalin-A (Canavalia ensiformis) (UniProt P02866); assay: compounds binding concanavalin A lectin – biochemical, small-molecule microarray, Alexa647 label, 635 nm, artefact control for SMM control protein annotation, primary screen (AID 1127); conditions: ConA-A647 binding fluorescence, higher = more signal;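 note: z combines 667 nm emission intensity with signal-to-noise across three replicate slides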
[9] = compounds binding Alexa647 anti-His antibody – biochemical, small-molecule microarray, 635 nm fluorescence, artefact control for SMM control protein annotation, primary screen (AID 1128); conditions: higher = more signal;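 note: score merges feature fluorescence with signal-to-noise for each printed compound spot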
[10] = tested on: Human papillomavirus type 1a E7 protein (residues 1-88); assay: HPV1a E7 small-molecule binders, primary screen, biochemical, small-molecule microarray, residues 1-88, 635 nm (AID 1129); conditions: small-molecule microarray binding, fluorescence 635 nm; higher = more signal
[11] = target: Focal adhesion kinase 1 (Homo sapiens) (UniProt Q05397); assay: PTK2 protein binding on printed compound slides – biochemical, small-molecule microarray, 635/667 nm fluorescence, BSA, DTT, primary screen (AID 1130); conditions: 635 nm fluorescence, higher = more signal;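 note: composite of spot emission at 667 nm and signal to noise over triplicate slides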
[12] = tested on: Fibrinogen (Alexa647-labelled); assay: Alexa647-fibrinogen binding to printed small molecules – biochemical, small-molecule microarray, 635/667 nm fluorescence, artefact control for SMM control-protein annotation, profiling panel (AID 1131); conditions: fibrinogen-A647 binding fluorescence, higher = more signal;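 note: z-score merges 667 nm fluorescence with per-spot signal-to-noise over triplicate slides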
[13] = target: Follistatin (Homo sapiens) (UniProt P19883); assay: FST protein binding to printed compounds – biochemical, small-molecule microarray, 635/667 nm fluorescence, primary screen (AID 1132); conditions: 635 nm fluorescence, higher = more signal
[14] = target: Fibroblast growth factor 2 (Homo sapiens) (UniProt P09038); assay: basic fibroblast growth factor binding to printed compounds – biochemical, small-molecule microarray, 635/667 nm fluorescence, primary screen (AID 1133); conditions: FGF2, fluorescence 635/667, higher = more signal
[15] = JC-1 mitochondrial potential readout, lung cancer cells – cell-based, A549, JC-1 fluorescence, basal, 24 h, 100 nL, profiling panel (AID 1138); conditions: higher = more signal;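 note: A549 lung adenocarcinoma cells under basal conditions with no added stimulus; test concentration not given here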
Lefty1 = Lefty1 protein binding to printed compounds – biochemical, small-molecule microarray, 635/667 nm fluorescence, primary screen (AID 1139); conditions: fluorescence 635/667, higher = more signal
[16] = tested on: wheat germ agglutinin (Triticum aestivum), Alexa647-labelled; assay: Alexa647-WGA lectin binding to printed small molecules – biochemical, small-molecule microarray, 635/667 nm fluorescence, artefact control for SMM control-protein annotation, profiling panel (AID 1140); conditions: WGA-A647 binding, 635 nm fluorescence, higher = more signal;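 note: score merges 667 nm feature emission with signal to noise over triplicate slides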
[17] = target: Luciferin 4-monooxygenase (Photinus pyralis) (UniProt P08659); assay: inhibition of purified Photinus pyralis luciferase – biochemical, luminescence, purified enzyme, 2006 set, primary screen (AID 1141); conditions: purified firefly luciferase, SteadyGlo luminescence, 30 min; higher = more signal, called active from +8 up or from −8 down;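 note: cell-free assay with purified firefly luciferase at 100 ng per well in PBS; test concentration not given here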
Chain of Luciferin 4-monooxygenase (Photinus pyralis) (P08659 whole entry, looked up): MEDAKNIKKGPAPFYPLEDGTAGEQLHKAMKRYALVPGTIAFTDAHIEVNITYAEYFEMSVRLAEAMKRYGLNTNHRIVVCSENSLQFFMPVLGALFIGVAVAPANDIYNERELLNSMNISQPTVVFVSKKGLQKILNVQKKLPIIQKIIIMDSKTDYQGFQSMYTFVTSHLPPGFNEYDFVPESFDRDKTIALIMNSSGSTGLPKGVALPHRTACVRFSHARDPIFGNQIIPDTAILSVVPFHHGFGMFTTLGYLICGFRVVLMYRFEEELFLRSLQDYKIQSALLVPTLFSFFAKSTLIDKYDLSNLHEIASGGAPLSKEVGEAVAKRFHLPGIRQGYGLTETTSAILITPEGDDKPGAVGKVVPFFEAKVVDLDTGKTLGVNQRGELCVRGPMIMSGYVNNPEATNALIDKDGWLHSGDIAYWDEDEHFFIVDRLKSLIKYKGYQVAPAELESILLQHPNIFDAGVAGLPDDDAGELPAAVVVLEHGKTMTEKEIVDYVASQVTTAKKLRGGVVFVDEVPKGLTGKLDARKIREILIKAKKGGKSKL

Chain of Follistatin (Homo sapiens) (P19883 whole entry, looked up): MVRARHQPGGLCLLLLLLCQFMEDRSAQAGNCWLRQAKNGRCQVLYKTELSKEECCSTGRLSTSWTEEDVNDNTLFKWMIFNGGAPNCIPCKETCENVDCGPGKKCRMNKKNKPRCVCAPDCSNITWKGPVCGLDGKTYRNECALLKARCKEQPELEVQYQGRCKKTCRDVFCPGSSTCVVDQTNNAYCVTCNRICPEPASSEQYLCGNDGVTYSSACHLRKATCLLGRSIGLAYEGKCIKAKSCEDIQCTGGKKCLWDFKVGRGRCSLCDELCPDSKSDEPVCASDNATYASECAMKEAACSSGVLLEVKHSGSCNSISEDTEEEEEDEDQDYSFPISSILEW
Chain of Albumin (Bos taurus) (P02769 whole entry, looked up): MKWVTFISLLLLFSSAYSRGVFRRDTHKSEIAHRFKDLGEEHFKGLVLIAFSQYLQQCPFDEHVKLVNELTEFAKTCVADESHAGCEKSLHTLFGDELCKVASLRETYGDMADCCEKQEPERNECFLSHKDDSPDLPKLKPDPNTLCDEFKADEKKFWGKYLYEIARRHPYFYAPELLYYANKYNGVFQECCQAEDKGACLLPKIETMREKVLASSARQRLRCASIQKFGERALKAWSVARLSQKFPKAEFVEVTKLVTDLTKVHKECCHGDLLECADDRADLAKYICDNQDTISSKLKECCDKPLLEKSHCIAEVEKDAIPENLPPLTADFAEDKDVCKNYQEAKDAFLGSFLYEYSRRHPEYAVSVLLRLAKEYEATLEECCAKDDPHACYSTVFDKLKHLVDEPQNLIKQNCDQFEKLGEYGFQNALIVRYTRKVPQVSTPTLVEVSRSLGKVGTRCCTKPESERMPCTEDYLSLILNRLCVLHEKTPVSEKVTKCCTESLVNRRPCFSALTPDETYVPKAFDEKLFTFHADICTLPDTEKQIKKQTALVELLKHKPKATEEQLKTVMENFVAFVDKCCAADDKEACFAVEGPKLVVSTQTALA
Chain of Fibroblast growth factor 2 (Homo sapiens) (P09038 whole entry, looked up): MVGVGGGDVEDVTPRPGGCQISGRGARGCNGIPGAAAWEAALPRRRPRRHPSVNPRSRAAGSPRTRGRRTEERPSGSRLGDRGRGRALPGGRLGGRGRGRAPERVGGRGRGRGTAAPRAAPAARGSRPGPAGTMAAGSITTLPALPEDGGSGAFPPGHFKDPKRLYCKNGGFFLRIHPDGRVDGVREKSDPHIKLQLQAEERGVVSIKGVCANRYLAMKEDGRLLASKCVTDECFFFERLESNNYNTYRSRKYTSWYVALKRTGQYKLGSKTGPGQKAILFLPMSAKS
Chain of Concanavalin-A (Canavalia ensiformis) (P02866 whole entry, looked up): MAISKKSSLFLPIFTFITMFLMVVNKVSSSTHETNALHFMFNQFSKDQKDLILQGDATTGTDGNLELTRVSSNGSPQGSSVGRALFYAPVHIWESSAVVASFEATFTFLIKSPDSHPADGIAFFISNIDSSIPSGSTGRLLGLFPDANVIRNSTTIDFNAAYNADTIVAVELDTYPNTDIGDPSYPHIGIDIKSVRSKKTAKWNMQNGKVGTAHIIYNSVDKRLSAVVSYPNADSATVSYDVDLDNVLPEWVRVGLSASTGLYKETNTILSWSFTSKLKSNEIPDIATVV
Chain of Focal adhesion kinase 1 (Homo sapiens) (Q05397 whole entry, looked up): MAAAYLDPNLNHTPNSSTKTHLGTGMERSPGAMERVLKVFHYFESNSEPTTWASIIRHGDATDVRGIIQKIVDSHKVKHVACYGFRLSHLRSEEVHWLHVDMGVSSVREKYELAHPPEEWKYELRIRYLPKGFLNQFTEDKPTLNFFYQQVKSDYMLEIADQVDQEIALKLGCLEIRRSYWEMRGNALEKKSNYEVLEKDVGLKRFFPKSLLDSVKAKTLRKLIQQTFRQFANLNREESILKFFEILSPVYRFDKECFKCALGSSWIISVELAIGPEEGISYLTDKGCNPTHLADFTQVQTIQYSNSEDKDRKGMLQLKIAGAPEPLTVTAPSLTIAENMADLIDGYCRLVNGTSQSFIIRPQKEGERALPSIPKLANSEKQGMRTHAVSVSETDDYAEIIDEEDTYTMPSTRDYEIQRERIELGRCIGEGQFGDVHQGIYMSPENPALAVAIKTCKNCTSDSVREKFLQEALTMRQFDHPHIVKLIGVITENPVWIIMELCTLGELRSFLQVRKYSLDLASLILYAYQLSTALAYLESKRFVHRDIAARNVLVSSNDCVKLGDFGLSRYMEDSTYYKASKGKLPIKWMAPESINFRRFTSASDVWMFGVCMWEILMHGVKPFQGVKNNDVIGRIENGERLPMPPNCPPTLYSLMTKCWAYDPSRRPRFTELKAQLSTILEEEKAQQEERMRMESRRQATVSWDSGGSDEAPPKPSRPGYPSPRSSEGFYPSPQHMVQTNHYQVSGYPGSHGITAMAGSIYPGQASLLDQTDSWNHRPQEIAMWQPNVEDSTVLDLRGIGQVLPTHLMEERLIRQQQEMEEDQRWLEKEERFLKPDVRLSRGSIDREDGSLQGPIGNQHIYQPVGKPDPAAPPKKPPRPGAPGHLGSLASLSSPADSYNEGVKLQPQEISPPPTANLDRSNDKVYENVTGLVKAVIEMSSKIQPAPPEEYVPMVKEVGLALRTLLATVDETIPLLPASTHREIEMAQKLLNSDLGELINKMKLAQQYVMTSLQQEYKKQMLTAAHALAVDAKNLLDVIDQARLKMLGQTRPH

Row | Structure (SMILES) | composite z-score (Albumin (Bos taurus)) | composite Z-score [1] | composite z-score [2] | composite z-score [3] | composite z-score [4] | composite z-score [5] | composite z-score [6] | composite z-score (Sam68 (KHDRBS1)) | composite z-score [7] | composite z-score [8] | composite z-score [9] | composite z-score [10] | composite z-score [11] | composite z-score [12] | composite z-score [13] | composite z-score [14] | z-score [15] | composite z-score (Lefty1) | composite z-score [16] | z-score [17]
1 | CC(=O)NCCCC[C@@H]1NC(=O)[C@@H]2C[C@H](C(=O)NCCCCCC[N+](C)(C)C)[C@H](c3ccc(O)cc3)N2C1=O | -0.78 | 0.0461 (inactive) | -0.0611 | -0.0173 | 0.188 | 1.17 | -0.414 | 0.992 | 0.965 | 0.301 | 3.45 | 0.377 | -0.153 | 0.333 | 1.41 | 1.56 | -0.856 | 0.907 | 0.78 | 0.32 (inactive)
2 | COC(=O)C1=CC(CCCO)=CC(C2CC2)N(Cc2cccc(OC(F)(F)F)c2)C=C1C(=O)OC (stereo not given) | 0.896 | 0.816 (inactive) | -0.0039 | -0.138 | 0.806 | 2.23 | 0.637 | 1.26 | -0.745 | 0.449 | 1 | 0.846 | 1.03 | 0.884 | 0.0058 | -0.653 | 1.1 | 0.126 | 0.824 | 0.189 (inactive)
3 | CCCCC(=C=CC[C@@H](O)c1ccc(OCCO)cc1)C[C@@H](O)c1ccccn1 | 0.681 | 0.111 (inactive) | 0.0557 | -0.0785 | 0.326 | -0.0207 | 0.209 | 1.15 | 0.102 | 0.223 | -0.0662 | 0.731 | 0.178 | 0.141 | 1.22 | 0.611 | 0.176 | 1.47 | -0.146 | -1.12 (inactive)
4 | C[C@@H](OCc1ccccc1)C1NC(=O)[C@@]23C(=O)N[C@@H](Cc4ccccc4)C2[C@H](C)[C@@]2(C)O[C@H]2C3/C=C/C/C=C\CNC(=O)[C@H](Cc2ccccc2)NC1=O (stereo not given in full) | 0.126 | 0.069 (inactive) | -0.0026 | -0.153 | 0.618 | 0.332 | -0.149 | -0.24 | 0.665 | -0.052 | 0.276 | -0.197 | -0.422 | 0.569 | 0.793 | 0.803 | -0.227 | 0.557 | -0.228 | -3.26 (inactive)
5 | CCCCC(=C=CC[C@@H](O)c1cccc(OCCO)c1)C[C@@H](O)COCc1ccccc1 | 0.59 | 0.196 (inactive) | -0.158 | -0.104 | 0.441 | 0.696 | 0.117 | -0.121 | -0.598 | -0.302 | 0.457 | -0.122 | 0.116 | 0.982 | -0.211 | -0.178 | 0.732 | -0.0843 | 0.498 | -1.88 (inactive)
